For 5 molecules, composite z-score and z-score results are on record in PubChem BioAssay.

The nature of test [1]: compounds binding Alexa647 anti-His antibody – biochemical, small-molecule microarray, 635 nm fluorescence, artefact control for SMM control protein annotation, primary screen (AID 1128).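 Further: score merges feature fluorescence with signal-to-noise for each printed compound spot.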 The conditions noted are these: higher = more signal.
Test [2] relates to Human papillomavirus type 1a E7 protein (residues 1-88). Briefly: HPV1a E7 small-molecule binders, primary screen, biochemical, small-molecule microarray, residues 1-88, 635 nm (AID 1129). The following applies: small-molecule microarray binding, fluorescence 635 nm; higher = more signal.
Test [3] addresses Focal adhesion kinase 1 (Homo sapiens) (UniProt Q05397). The test can be described thus: PTK2 protein binding on printed compound slides – biochemical, small-molecule microarray, 635/667 nm fluorescence, BSA, DTT, primary screen (AID 1130).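 Further: composite of spot emission at 667 nm and signal to noise over triplicate slides.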 The conditions noted are these: 635 nm fluorescence, higher = more signal.
Test [4] relates to Fibrinogen (Alexa647-labelled). The test can be described thus: Alexa647-fibrinogen binding to printed small molecules – biochemical, small-molecule microarray, 635/667 nm fluorescence, artefact control for SMM control-protein annotation, profiling panel (AID 1131).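 Further: z-score merges 667 nm fluorescence with per-spot signal-to-noise over triplicate slides.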 The following applies: fibrinogen-A647 binding fluorescence, higher = more signal.
Test [5] addresses Follistatin (Homo sapiens) (UniProt P19883). The test can be described thus: FST protein binding to printed compounds – biochemical, small-molecule microarray, 635/667 nm fluorescence, primary screen (AID 1132). The following applies: 635 nm fluorescence, higher = more signal.
Test [6] has as its target Fibroblast growth factor 2 (Homo sapiens) (UniProt P09038). The test can be described thus: basic fibroblast growth factor binding to printed compounds – biochemical, small-molecule microarray, 635/667 nm fluorescence, primary screen (AID 1133). The following applies: FGF2, fluorescence 635/667, higher = more signal.
The nature of test [7]: JC-1 mitochondrial potential readout, lung cancer cells – cell-based, A549, JC-1 fluorescence, basal, 24 h, 100 nL, profiling panel (AID 1138).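 Further: A549 lung adenocarcinoma cells under basal conditions with no added stimulus; test concentration not given here.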 The following applies: higher = more signal.
The next test deals with Lefty1. The test can be described thus: Lefty1 protein binding to printed compounds – biochemical, small-molecule microarray, 635/667 nm fluorescence, primary screen (AID 1139). The following applies: fluorescence 635/667, higher = more signal.
Test [8] has as its system wheat germ agglutinin (Triticum aestivum), Alexa647-labelled. Briefly: Alexa647-WGA lectin binding to printed small molecules – biochemical, small-molecule microarray, 635/667 nm fluorescence, artefact control for SMM control-protein annotation, profiling panel (AID 1140).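 Further: score merges 667 nm feature emission with signal to noise over triplicate slides.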 The following applies: WGA-A647 binding, 635 nm fluorescence, higher = more signal.
The target of test [9] is Luciferin 4-monooxygenase (Photinus pyralis) (UniProt P08659). The test can be described thus: inhibition of purified Photinus pyralis luciferase – biochemical, luminescence, purified enzyme, 2006 set, primary screen (AID 1141).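 Further: cell-free assay with purified firefly luciferase at 100 ng per well in PBS; test concentration not given here.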 The conditions noted are these: purified firefly luciferase, SteadyGlo luminescence, 30 min; higher = more signal, called active from +8 up or from −8 down.
Chain of Luciferin 4-monooxygenase (Photinus pyralis) (P08659 whole entry, looked up): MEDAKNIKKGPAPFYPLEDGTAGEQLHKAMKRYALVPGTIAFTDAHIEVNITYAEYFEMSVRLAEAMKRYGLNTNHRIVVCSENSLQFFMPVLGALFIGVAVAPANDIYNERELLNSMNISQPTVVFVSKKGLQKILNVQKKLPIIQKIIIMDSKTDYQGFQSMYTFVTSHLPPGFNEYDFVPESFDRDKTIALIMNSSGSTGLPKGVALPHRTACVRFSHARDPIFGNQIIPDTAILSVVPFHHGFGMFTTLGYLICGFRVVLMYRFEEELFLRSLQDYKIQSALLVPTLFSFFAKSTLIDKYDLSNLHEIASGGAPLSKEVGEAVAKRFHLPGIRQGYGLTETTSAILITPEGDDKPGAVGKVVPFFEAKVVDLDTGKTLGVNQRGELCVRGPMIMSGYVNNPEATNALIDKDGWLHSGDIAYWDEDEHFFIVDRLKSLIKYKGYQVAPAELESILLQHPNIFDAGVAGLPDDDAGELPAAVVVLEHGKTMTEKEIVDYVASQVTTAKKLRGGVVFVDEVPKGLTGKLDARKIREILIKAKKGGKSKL

The subject of test [10] is Wnt5a (protein binding on small-molecule microarray). Briefly: small molecules binding Wnt5a protein – biophysical, small-molecule microarray, 635/667 nm fluorescence, primary screen (AID 1142).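 Further: fluorescence read at 667 nm with signal to noise per printed feature.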 The conditions noted are these: 635 nm fluorescence, higher = more signal.
Test [11] is described as follows: ATP-based viability of Huh7 replicon cells – cell-based, CellTiter-Glo luminescence, basal, 48 h, cytotoxicity control for HCV replication inhibitor project, primary screen (AID 1143).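 Further: Huh7 hepatoma cells carrying a hepatitis C replication reporter with no stimulus; test concentration not given here.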 The conditions noted are these: higher = more signal, called active from +8 up or from −8 down.
Test [12] in a line: Pseudomonas biofilm growth suppression – PAO1 strain, BacTiter-Glo luminescence, LB-PBS, primary screen (AID 1144). The following applies: P. aeruginosa PAO1 biofilm, 12 h, higher = more signal.
Test [13] in a line: basal CRE-LacZ reporter activity in PC12 – cell-based, unstimulated, primary screen (AID 1145). The conditions noted are these: no forskolin, luminescence, 4.5 h, higher = more signal, called active from +8 up or from −8 down.
Test [14] in a line: forskolin-driven CRE-LacZ activity in PC12 – cell-based, CRE-LacZ reporter, forskolin-stimulated, primary screen (AID 1146).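 Further: PC12 cells with 6xCRE LacZ reporter stimulated by forskolin 10 µM; beta-galactosidase reporter signal reflecting CREB driven transcription.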 The following applies: luminescence, 4.5 h, higher = more signal, called active from +8 up or from −8 down.
In test [15] the target is Streptavidin (Streptomyces avidinii) (UniProt P22629). Briefly: compounds binding control protein streptavidin – biophysical, small-molecule microarray, 635/667 nm fluorescence, artefact control for SMM compound annotation, primary screen (AID 1147).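 Further: signal reflects streptavidin binding to arrayed compounds as a control protein.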 The conditions noted are these: higher = more signal.
Chain of Streptavidin (Streptomyces avidinii) (P22629 whole entry, looked up): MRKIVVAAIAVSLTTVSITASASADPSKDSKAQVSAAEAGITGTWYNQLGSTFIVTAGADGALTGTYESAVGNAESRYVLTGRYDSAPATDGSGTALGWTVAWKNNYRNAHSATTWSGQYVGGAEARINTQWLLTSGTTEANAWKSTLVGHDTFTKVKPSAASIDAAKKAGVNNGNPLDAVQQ
The nature of test [16]: probe aInhba binding on compound microarray – biochemical, small-molecule microarray, 635/667 nm fluorescence, primary screen (AID 1148).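 Further: score merges 667nm spot fluorescence with signal-to-noise for antibody binding to printed compounds.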 The conditions noted are these: higher = more signal.
The target of test [17] is Torsin-1A (Homo sapiens) (UniProt O14656). Briefly: TOR1A wild-type binding on microarray – cell lysate, small-molecule microarray, lysate, 635/667 nm, primary screen (AID 1149). The conditions noted are these: COS7 hTOR1A-WT lysate, 635 nm fluorescence, higher = more signal.
Chain of Torsin-1A (Homo sapiens) (O14656 whole entry, looked up): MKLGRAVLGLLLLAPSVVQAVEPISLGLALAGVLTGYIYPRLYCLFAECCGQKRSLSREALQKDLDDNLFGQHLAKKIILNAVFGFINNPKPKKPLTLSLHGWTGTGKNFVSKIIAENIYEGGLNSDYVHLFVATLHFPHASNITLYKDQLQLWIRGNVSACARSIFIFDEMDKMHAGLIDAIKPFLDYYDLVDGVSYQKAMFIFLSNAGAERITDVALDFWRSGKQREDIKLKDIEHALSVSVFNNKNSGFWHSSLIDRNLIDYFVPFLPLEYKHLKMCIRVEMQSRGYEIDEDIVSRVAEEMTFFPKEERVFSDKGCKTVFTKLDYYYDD
The target is the same in test [18]. Briefly: torsin A mutant lysate binding on microarrays – cell lysate, small-molecule microarray, COS7 lysate, 635/667 nm fluorescence, primary screen (AID 1150).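 Further: score pools 667 nm emission and signal to noise measuring lysate protein binding.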 The conditions noted are these: COS7 hTOR1A mutant lysate, 635 nm fluorescence, higher = more signal.
Test [19] deals with Sonic hedgehog protein (Shh). The test can be described thus: Sonic hedgehog microarray binding compounds – biochemical, small-molecule microarray, 635/667 nm fluorescence, primary screen (AID 1151).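 Further: Shh protein binding to compounds spotted on small-molecule microarray slides; score combines spot fluorescence intensity with signal-to-noise across triplicate slides.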 The conditions noted are these: 635 nm fluorescence, higher = more signal.

Activity calls are given as the source filed them. Unless noted, how the calls were made is not given here.

Chain of Follistatin (Homo sapiens) (P19883 whole entry, looked up): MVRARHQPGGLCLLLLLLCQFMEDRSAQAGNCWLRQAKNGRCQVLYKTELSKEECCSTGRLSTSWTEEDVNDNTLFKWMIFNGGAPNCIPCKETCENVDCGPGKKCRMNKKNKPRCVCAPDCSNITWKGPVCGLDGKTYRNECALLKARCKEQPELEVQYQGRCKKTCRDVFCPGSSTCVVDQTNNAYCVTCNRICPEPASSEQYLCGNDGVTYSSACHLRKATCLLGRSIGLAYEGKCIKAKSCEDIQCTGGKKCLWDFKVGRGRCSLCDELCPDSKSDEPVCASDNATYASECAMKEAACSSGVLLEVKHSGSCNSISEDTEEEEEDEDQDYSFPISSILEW
Chain of Focal adhesion kinase 1 (Homo sapiens) (Q05397 whole entry, looked up): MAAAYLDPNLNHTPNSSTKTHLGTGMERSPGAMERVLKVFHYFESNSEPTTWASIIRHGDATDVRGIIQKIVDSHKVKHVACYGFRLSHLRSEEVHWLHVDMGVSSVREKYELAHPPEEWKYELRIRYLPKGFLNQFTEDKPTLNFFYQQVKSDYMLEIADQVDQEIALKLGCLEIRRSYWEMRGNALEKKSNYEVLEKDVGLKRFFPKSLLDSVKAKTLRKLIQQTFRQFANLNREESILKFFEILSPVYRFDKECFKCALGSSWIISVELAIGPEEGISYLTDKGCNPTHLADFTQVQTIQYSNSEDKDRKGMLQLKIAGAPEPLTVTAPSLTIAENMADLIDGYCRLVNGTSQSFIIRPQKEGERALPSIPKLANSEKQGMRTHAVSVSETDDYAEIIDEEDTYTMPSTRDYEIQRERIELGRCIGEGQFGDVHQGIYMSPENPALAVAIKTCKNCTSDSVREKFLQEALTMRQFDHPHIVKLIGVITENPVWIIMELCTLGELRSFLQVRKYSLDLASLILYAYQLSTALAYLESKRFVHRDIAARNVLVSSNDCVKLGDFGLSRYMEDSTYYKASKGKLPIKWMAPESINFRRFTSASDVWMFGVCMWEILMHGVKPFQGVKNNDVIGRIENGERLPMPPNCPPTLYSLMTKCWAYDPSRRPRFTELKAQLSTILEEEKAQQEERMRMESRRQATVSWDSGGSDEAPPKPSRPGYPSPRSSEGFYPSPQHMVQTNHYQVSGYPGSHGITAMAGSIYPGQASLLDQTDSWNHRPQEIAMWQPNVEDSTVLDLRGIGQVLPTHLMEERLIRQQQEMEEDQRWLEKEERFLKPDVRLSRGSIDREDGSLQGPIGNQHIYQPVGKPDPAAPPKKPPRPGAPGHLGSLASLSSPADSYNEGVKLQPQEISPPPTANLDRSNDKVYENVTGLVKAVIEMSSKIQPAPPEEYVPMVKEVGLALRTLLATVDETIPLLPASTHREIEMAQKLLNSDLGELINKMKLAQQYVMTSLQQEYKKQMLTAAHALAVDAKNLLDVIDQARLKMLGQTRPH
Chain of Fibroblast growth factor 2 (Homo sapiens) (P09038 whole entry, looked up): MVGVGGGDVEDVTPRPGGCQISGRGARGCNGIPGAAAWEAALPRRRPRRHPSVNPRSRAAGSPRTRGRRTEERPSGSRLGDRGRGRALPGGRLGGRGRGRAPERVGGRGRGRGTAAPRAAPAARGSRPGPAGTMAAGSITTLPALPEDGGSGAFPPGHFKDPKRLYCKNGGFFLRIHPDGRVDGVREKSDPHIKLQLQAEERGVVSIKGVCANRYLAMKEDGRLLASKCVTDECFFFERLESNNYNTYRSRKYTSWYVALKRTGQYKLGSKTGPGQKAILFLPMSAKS

As to `COc1ccc(C#Cc2ccc3c(c2)[C@]2(C(=O)N3)[C@H](C(=O)NC[C@H](O)c3ccccc3)[C@H]3C(=O)O[C@H](c4ccccc4)[C@H](c4ccccc4)N3[C@@H]2c2ccccc2OCCO)cc1`, the composite z-score in test [1] stood at 1.05; in [2], 1.19; in test [3] it was 0.686; in [4], 0.844; in test [5] it was 1.09; in [6], 0.604. Besides, the composite z-score with Lefty1 is 1.42; in [8], 0.855; in test [10], 0.0762; in test [15], 0.924; in test [16], 0.421; in the test with Torsin-1A (Homo sapiens) [17], 0.123. Further, the composite z-score with Torsin-1A (Homo sapiens) [18] was found to be 0.535; in test [19], 1.68. The z-score is -1.79 in test [7]; -0.361 (inactive) in [9]; -5.79 (inactive) in [11]; -0.494 (inactive) in test [12]; -0.463 (inactive) in [13]; -0.336 (inactive) in [14].
With `CCCCCCc1nc(CCCc2cc3c(c(CCCCCC)n2)[Si](C(C)C)(C(C)C)OC3)cc2c1[Si](C(C)C)(C(C)C)OC2`, the composite z-score in test [1] is -0.658; in test [2], -1.19; in test [3], -0.0475; in [4] it was -1.14; in [5] it was 0.597; in [6], -0.13. Also, the composite z-score in the test with Lefty1 is 0.0479; in test [8], -0.973; in test [10], -0.0564; in test [15] it was 1.91; in test [16], -0.101; in the test with Torsin-1A (Homo sapiens) [17], -0.333. The results for the composite z-score (with Torsin-1A (Homo sapiens) [18]; in test [19]) were 0.0509 and 0.551, respectively. Besides, the z-score was 0.531 in [7]; 0.651 (inactive) in test [9]; -5.79 (inactive) in test [11]; -0.194 (inactive) in test [12]; 1.78 (inactive) in test [13]; 0.444 (inactive) in test [14].
Regarding `[N-]=[N+]=NCc1ccccc1C[C@]1(C(=O)NCC(O)CO)N=C(c2ccc(OCCCO)cc2)O[C@H]1c1ccccc1N=[N+]=[N-]` (stereo not given in full), the composite z-score in test [1] is 2.99; in test [2], 1.12; in test [3], 1.66; in test [4], 0.188; in test [5], -0.181; in [6] it was -0.189. The composite z-score was -0.923 in the test with Lefty1; 0.541 in test [8]; 0.376 in test [10]; 0.22 in test [15]; 0.403 in [16]; 0.26 with Torsin-1A (Homo sapiens) [17]. The composite z-score was 0.67 with Torsin-1A (Homo sapiens) [18] and -1.48 in [19]. The z-score in test [7] is 1.63; in [9], -6.49 (inactive); in test [11] it was -2.54 (inactive); in test [12], -0.000841 (inactive); in test [13], 0.241 (inactive); in [14] it was -1.78 (inactive).
For `O=c1cccc(CCc2ccccc2)o1`, the composite z-score in [1] is 1.24; in test [2], 0.741; in test [3], 0.675; in test [4] it was -0.229; in [5], 0.641; in test [6], 0.257. In addition, the composite z-score in the test on Lefty1 was 0.593; in test [8], 0.211; in test [10], -0.187; in test [15], -0.0374; in test [16], 0.0357; in the test with Torsin-1A (Homo sapiens) [17], -0.221. In addition, the composite z-score was -0.15 in the test with Torsin-1A (Homo sapiens) [18] and 0.943 in test [19]. Also, the z-score in [7] was 0.426; in [9], 0.0302 (inactive); in [11], -0.908 (inactive); in test [12] it was 0.624 (inactive); in test [13], 1.08 (inactive); in test [14] it was 1.03 (inactive).
Consider `C=CC[C@]1(C(=O)N2CCOCC2)N=C(c2ccc(OCCCO)cc2)O[C@H]1c1ccccc1`, for which the composite z-score in [1] is 1.69; in test [2] it was 1.22; in [3], 0.602; in test [4], 0.866; in [5] it was 0.401; in test [6], 0.12. In addition, the composite z-score in the test on Lefty1 was -0.781; in test [8], 1.28; in test [10], 0.514; in test [15] it was 0.954; in test [16] it was 0.0561; in the test with Torsin-1A (Homo sapiens) [17], -0.267. For the same molecule, the composite z-score with Torsin-1A (Homo sapiens) [18] was 0.96; in [19], -0.509. Besides, the z-score in [7] is 0.409; in [9], 1.25 (inactive); in test [11], -2.02 (inactive); in [12] it was -0.248 (inactive); in test [13], 1.34 (inactive); in test [14] it was -0.302 (inactive).
